Reference: PubChem BioAssay (Tox21)
Records with an inconclusive call do not appear. A call without a number means that no potency is given here. The source made the active and inactive calls. Unless noted, calls follow the shape of the dose curve; as a rule, active = well fitted activation curve with a large enough effect in the repeat runs; inconclusive = weak or mixed curves; inactive = no such curve, though single readings can be large or run the other way.

Each molecule was assayed against Nuclear receptor subfamily 1 group I member 2 (Homo sapiens) (UniProt O75469) (assay: Human pregnane X receptor (PXR) small molecule agonists, qHTS assay (AID 1346982; also: nearly all actives have a fitted effect of over 35% in size; also: potency is read from the fitted curve at half-maximal effect)). Details: PXR-Luc HepG2, CYP3A4 luciferase reporter, 24 h; series mostly up to 92.4 µM.
Chain of Nuclear receptor subfamily 1 group I member 2 (Homo sapiens) (O75469 whole entry, looked up): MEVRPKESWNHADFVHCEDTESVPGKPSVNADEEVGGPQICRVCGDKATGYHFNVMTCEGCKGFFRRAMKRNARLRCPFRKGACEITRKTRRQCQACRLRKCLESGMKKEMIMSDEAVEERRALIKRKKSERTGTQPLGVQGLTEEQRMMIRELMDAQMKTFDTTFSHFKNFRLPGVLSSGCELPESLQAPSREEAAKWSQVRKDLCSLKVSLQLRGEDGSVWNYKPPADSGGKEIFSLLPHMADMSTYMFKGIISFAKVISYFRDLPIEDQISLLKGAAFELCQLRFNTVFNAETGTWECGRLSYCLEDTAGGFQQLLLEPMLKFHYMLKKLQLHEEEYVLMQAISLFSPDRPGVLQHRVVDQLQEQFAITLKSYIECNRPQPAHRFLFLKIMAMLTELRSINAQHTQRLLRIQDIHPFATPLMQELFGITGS
Summary of the method: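 Luciferase signal from ONE-Glo (30 min, room temperature) measured activation of hPXR-driven CYP3A4 reporter expression in PXR-Luc HepG2 cells treated with compounds for 24 hr at 37 C.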

Compound | Potency
Cc1ccc2ccccc2c1 | inactive
C=CCOC(C)=O | inactive
O=C1NCN(c2ccccc2)C12CCN(CCCOc1ccc(F)cc1)CC2 | 5.96 µM (active)
CCOc1nc(F)cc2nc(S(=O)(=O)Nc3c(Cl)cccc3Cl)nn12 | inactive
Cl/C=C\Cl | inactive
Cl/C=C\C[N+]12CN3CN(CN(C3)C1)C2 | inactive
CN1C(=O)NC(=O)C(C)(C2=CCCCC2)C1=O (centres undefined) | inactive
O=C(NC(=O)c1c(F)cccc1F)Nc1ccc(OC(F)(F)C(F)OC(F)(F)F)c(Cl)c1 (centres undefined) | inactive
COC(=O)c1cncn1C(C)c1ccccc1 (centres undefined) | inactive
O=NN1CCCCCC1 | inactive
CCCCCCCCOC(=O)c1ccc(C(=O)OCCCCCCCC)c(C(=O)OCCCCCCCC)c1 | inactive
II | inactive
S=C=NCc1ccccc1 | 61.8 µM (active)
CCOP(O)OCC | inactive
CCBr | inactive
Cc1c(F)c(F)c(COC(=O)C2C(/C=C(\Cl)C(F)(F)F)C2(C)C)c(F)c1F (centres undefined) | 13.7 µM (active)
O=C(Nc1ccccc1)Nc1ccnc(Cl)c1 | 30.6 µM (active)
CC(C)(C)C(O)C(Oc1ccc(Cl)cc1)n1cncn1 (centres undefined) | 4.33 µM (active)
c1ccc(CN2CCNCC2)cc1 | inactive
CC/C(=N\OC/C=C/Cl)C1=C(O)CC(C2CCOCC2)CC1=O (centres undefined) | inactive
Cc1ccccc1CCl | inactive
C=CC[C@]1(O)CC[C@H]2[C@@H]3CCC4=CC(=O)CCC4=C3C=C[C@@]21C | inactive
O=C(NCc1cccnc1)Nc1ccc([N+](=O)[O-])cc1 | inactive

These molecules were tested against Acetylcholinesterase (Homo sapiens) (UniProt P22303) (assay: Acetylcholinesterase (AChE) small molecule antagonists: colormetric cell-based qHTS assay (AID 1347395; calls by dose curve; also: nearly all actives have a fitted effect of over 30% in size)). Details: SH-SY5Y cells AChE activity, colorimetric (Ellman); series mostly up to 115 µM.
Chain of Acetylcholinesterase (Homo sapiens) (P22303 whole entry, looked up): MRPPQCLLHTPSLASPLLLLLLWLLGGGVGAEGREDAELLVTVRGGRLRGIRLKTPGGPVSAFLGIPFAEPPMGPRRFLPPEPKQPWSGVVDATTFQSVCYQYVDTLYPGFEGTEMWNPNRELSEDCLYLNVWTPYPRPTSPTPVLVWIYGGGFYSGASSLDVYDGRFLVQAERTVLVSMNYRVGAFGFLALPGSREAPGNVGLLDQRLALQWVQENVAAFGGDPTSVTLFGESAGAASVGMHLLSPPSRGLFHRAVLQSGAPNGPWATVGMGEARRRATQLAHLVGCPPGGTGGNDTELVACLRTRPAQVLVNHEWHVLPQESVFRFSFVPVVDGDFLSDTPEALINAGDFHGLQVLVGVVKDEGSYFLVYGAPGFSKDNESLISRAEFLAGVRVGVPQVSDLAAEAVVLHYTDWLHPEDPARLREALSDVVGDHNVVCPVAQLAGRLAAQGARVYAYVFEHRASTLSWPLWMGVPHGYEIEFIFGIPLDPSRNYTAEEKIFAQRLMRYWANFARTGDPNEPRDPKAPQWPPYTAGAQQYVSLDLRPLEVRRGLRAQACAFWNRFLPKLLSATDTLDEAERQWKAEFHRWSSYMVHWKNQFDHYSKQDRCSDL
Summary of the method: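 Cells (SH-SY5Y, 2,000 per well) are seeded and left overnight at 37 C. Compound is added for 30 min, then DTNB and acetylthiocholine for a further 90 min at 37 C before absorbance-based thiocholine detection.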

Compound | Potency
Cc1ccc2ccccc2c1 | inactive
C=CCOC(C)=O | inactive
Cl/C=C\Cl | inactive
C=CC(=O)OCCCCO | inactive
O=C(NC(=O)c1c(F)cccc1F)Nc1ccc(OC(F)(F)C(F)OC(F)(F)F)c(Cl)c1 (centres undefined) | inactive
COC(=O)c1cncn1C(C)c1ccccc1 (centres undefined) | inactive
O=NN1CCCCCC1 | inactive
CCCCCCCCOC(=O)c1ccc(C(=O)OCCCCCCCC)c(C(=O)OCCCCCCCC)c1 | inactive
II | inactive
S=C=NCc1ccccc1 | inactive
CCOP(O)OCC | inactive
CCBr | inactive
O=C(Nc1ccccc1)Nc1ccnc(Cl)c1 | inactive
C=CC(=O)OCC(C)C | inactive
CC(C)(C)C(O)C(Oc1ccc(Cl)cc1)n1cncn1 (centres undefined) | inactive
N#Cc1cc(I)c(O)c(I)c1 | inactive
c1ccc(CN2CCNCC2)cc1 | inactive
CC/C(=N\OC/C=C/Cl)C1=C(O)CC(C2CCOCC2)CC1=O (centres undefined) | inactive
Cc1ccccc1CCl | inactive
C=CC[C@]1(O)CC[C@H]2[C@@H]3CCC4=CC(=O)CCC4=C3C=C[C@@]21C | inactive
O=C(NCc1cccnc1)Nc1ccc([N+](=O)[O-])cc1 | inactive
